# Bioassay records (PubChem BioAssay)
# A selection: hits, their analogues and other compounds. The true share with any hit is near 1.7%.
# PfHsp40 rescue: rescue of yeast from PfHsp40 toxicity, primary screen, S. cerevisiae, ATP luminescence; S. cerevisiae expressing PfHsp40, growth rescue; growth rescue, % at 12.5 µM; 0.68% of 340,000 active; AID 504582, 2011; in the data active means growth rescue above about 28%, passing the limit was not always enough;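 further: yeast W303a lacking pdr1 and pdr3 grown in galactose medium; growth measured after three days at 30 °C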
# CCHF vOTU inh-1: CCHFV vOTU protease inhibitors, primary screen, biochemical, Pep-AMC substrate, fluorescence; inhibition, % at 11.5 µM; 0.55% of 370,000 active; further: 0% = vehicle wells with enzyme and 100% = no enzyme wells
# ugtP null kill: growth inhibition of ugtP-null S. aureus, primary screen, RN4220 ugtP deletion, OD600 | 16 h | growth inhibition, % (no concentration beside the values) | 0.54% of 330,000 active | AID 1259309, 2017; in the data active means growth inhibition above about 68%;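 further: plate controls were untreated wells for no effect and antibiotic for full effect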
# Vc quorum ag: inducers of Vibrio cholerae quorum light production without autoinducers, primary screen, BH1578 luxS cqsA deficient, single point | V. cholerae BH1578 lux reporter, luminescence, 6 h | activation, % at 18.7 µM | 0.16% of 350,000 active; in the data active means activation mostly above about 9.7%, no sharp cut-off
# Mtb hypoxia rep: PubChem AID 1159583. fluorescence inhibition, % (test concentration not listed). 0.1% of 300,000 active. M. tuberculosis hypoxia-regulated fluorescent reporter, fluorescence; in the data active means fluorescence inhibition mostly above about 23%, no sharp cut-off; inactive means mostly below about 17%
# RN4220 kill: growth inhibition of S. aureus RN4220, primary screen, OD600; 0.33% of 330,000 active; AID 1259311, 2017; 16 h; inhibition, % (no concentration beside the values); in the data active means inhibition above about 85%;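 further: plate controls were untreated cells for no effect and reference antibiotic for full effect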
# CCHF vOTU inh-2: CCHFV vOTU protease inhibitors, confirmation, biochemical, Pep-AMC substrate, fluorescence; shares compounds with CCHF vOTU inh-1; 17% of 1,900 active; Recombinant CCHFV vOTU; inhibition, % at 11.5 µM
# * marks the source's active call; other numbers are inactive results; i = inactive; ? = inconclusive; . = not tested or not shown; ! = a repeat was not active. Unless noted, no stated cut-off is given here; in the data, active means inhibition above about 30%; inactive means the rest.
SMILES,PfHsp40 rescue,CCHF vOTU inh-1,ugtP null kill,Vc quorum ag,Mtb hypoxia rep,RN4220 kill,CCHF vOTU inh-2
CCCCN(CC(O)COc1cccc(C)c1)CC(O)COc1cccc(C)c1 (stereo not given),-1.8,30.8*,-11.9,-0.4,2.0,7.9,10.3
S=C(Nc1ccc2nsnc2c1)N1CCCC1,-0.4,104.8*,5.6,i,5.1,6.1,-12.3
CCN1C(=O)/C(=C/c2ccc(C)s2)NC1=S,6.1,31.2*,3.8,-0.7,.,1.2,-13.6
COc1ccc(OCc2nnc(SCC(=O)Nc3ccc(C)cc3)o2)cc1,-2.0,1.5,0.1,-0.3,9.0,4.4,.
O=C(NCCc1ccccc1)C(=O)NN=Cc1ccccc1C(F)(F)F,.,.,4.8,.,1.3,2.6,.
C=CCC(CC(=O)OC(C)(C)C)C(=O)OCC1CCCN1C(=O)C(CC=C)CC(=O)NC(CO)Cc1ccccc1 (stereo not given),.,.,9.4,.,4.1,7.9,.
O=C(Nc1ccccc1C(=O)NCC1CCCO1)c1ccccc1 (stereo not given),-1.4,-4.9,-0.3,i,8.2,4.1,.
COc1ccccc1CNC(=O)C1CSC2(C)CCC(=O)N12 (stereo not given),-1.2,-3.9,-0.2,i,6.9,-0.2,.
C[N+]1(C)CCC(=C2c3ccccc3CC(=O)c3sccc32)CC1,0.5,32.5*,-5.2,-0.1,-0.6,4.5,18.6
COCc1cc(C=NNC(=O)COc2ccccc2)ccc1OC,.,.,2.0,.,1.0,3.4,.
CC(=N/N=C1/NC(=O)C(CC(=O)O)S1)c1ccccn1 (stereo not given),.,.,-2.8,.,-1.6,3.5,.
Cc1cccc(OCC(=O)NNC(=O)c2cc(S(=O)(=O)N(C)C)ccc2N2CCCC2)c1,-1.2,-2.8,7.4,i,4.0,1.7,.
COc1cccc(C=NNC(=O)c2ccncc2)c1OC(=O)c1ccc(Br)cc1,.,.,7.7,.,6.8,3.8,.
O=C(NN=Cc1ccsc1)c1cc(O)cc(O)c1,.,.,1.0,.,.,-3.0,.
COc1ccc(C(O)c2nc(-c3ccoc3)cs2)cc1 (stereo not given),.,29.7*,.,i,.,.,-20.4
CO[C@H]1/C=C/O[C@@]2(C)Oc3c(C)c(O)c4c(O)c(c5c(c4c3C2=O)NC2(CCN(CC(C)C)CC2)N=5)=NC(=O)/C(C)=C\C=C\[C@H](C)[C@H](O)[C@@H](C)[C@@H](O)[C@@H](C)[C@H](OC(C)=O)[C@@H]1C,0.3,17.8,.,-0.4,.,.,.
CCN(CC)c1ccc(C=Nc2ccc(N(C)C)cc2)c(O)c1,-0.4,74.1*,7.7,i,9.7,8.8,-1.8
Cc1nc2c([nH]1)C1(CCN(Cc3ccccc3)CC1)C(C#N)=C(N)O2,0.0,40.2*,6.1,i,.,-2.3,-24.1
Cc1ccc(C(=O)NCCN2C3=NCC(Cc4ccccc4)N3CC2Cc2ccc(O)cc2)cc1Br (stereo not given),.,.,-2.2,.,11.3,-9.6,.
Cc1cc(NN=Cc2ccc([N+](=O)[O-])o2)nc2ccccc12,.,.,18.5,.,3.9,26.6,.
CC(=NNc1ccnc2cc(Cl)ccc12)c1ccc(N)cc1,.,.,0.7,.,5.2,2.2,.
O=C(COc1ccccc1)Nc1ccccc1N1CCCCC1,8.1,6.3,-8.9,8.3,.,-3.0,.
C[n+]1c(-c2ccccc2)c2cc(N)ccc2c2ccc(N)cc21,128.1*,104.8*,98.2*,0.3,.,37.2,77.4*
CCCCCCCCCCOC(=O)Cn1c(COc2ccc(Cl)cc2)[n+](C)c2ccccc21,6.6,45.8*,.,-0.5,.,.,56.3*
O=C(c1ccncc1)N1CCN(c2ccc(F)cc2)CC1,0.4,0.7,3.7,-0.7,12.3,-0.2,.
SMILES,PfHsp40 rescue,CCHF vOTU inh-1,ugtP null kill,Vc quorum ag,Mtb hypoxia rep,RN4220 kill,CCHF vOTU inh-2
N#Cc1c(NC(=O)c2ccccc2)sc2c1CCCCC2,0.4,2.9,10.2,0.7,-1.2,27.0,.
O=C(O)c1[nH]c2ccccc2c1C(c1cc(Cl)cc([N+](=O)[O-])c1O)c1c(C(=O)O)[nH]c2ccccc12,?,45.9*,-6.4,-0.2,3.6,26.3,26.2
CCCc1ccc(-c2cc(C(=O)N/N=C/c3ccc([N+](=O)[O-])o3)c3ccccc3n2)cc1,-0.1,10.2,.,3.7,.,.,.
FC(F)(F)Oc1ccc(NC2=NCCCS2)cc1,-1.5,44.3*,3.0,-0.1,-17.9,2.7,-9.2
CCN(CC)c1ccc(/C=N/NC(=O)c2nnn(-c3nonc3N)c2C(C)C)c(O)c1,1.9,31.4*,.,i,.,.,-19.7
Cc1ccc(NS(=O)(=O)c2cccc3cccnc23)c(Cl)c1,-0.7,37.1*,3.0,i,13.8,-0.8,-3.6
CCCCc1c(-c2ccccc2OC)ncn1Cc1ccc(F)cc1F,.,33.3*,.,.,.,.,0.3
COc1ccc(CC(=O)NN=C(C)c2cccs2)cc1OC,.,.,-0.3,.,11.2,3.0,.
COc1ccc(C=Nn2cncn2)cc1COc1ccc(NC(C)=O)cc1,.,.,13.2,.,.,2.3,.
CC(C)(C)N1C(=O)C2C(c3ccc(Br)cc3)N3C(=O)N(c4cccc(F)c4)C(=O)[C@@]3(Cc3ccccc3)C2C1=O (stereo not given in full),.,.,-30.1,.,-0.6,0.8,.
O=c1[nH]c(CN2CCc3ccccc3C2)nc2ccccc12,0.0,44.2*,-2.1,-6.7,11.6,5.3,12.2
O=C(CNC(=O)c1cccc(Br)c1)NN=Cc1cn[nH]c1-c1ccccc1,.,.,6.2,.,-13.9,0.0,.
CC(=NNS(=O)(=O)c1cc(C)ccc1C)c1c[nH]c2ccccc12,.,.,-6.4,.,-3.4,1.2,.
O=C(NCc1ccco1)C1CCN(S(=O)(=O)c2ccccc2C(F)(F)F)CC1,-0.5,30.5*,5.3,0.0,7.0,2.4,-11.9
COC(=O)C1C(O)=C(C=Nc2ccc(N)cc2)C(=O)CC1(C)C (stereo not given),0.5,40.1*,0.7,i,0.0,5.3,-4.3
NC(=NNC(=O)c1sccc1OCc1ccc(Cl)cc1Cl)c1ccccn1,.,.,-6.9,.,4.7,7.3,.
O=c1ccc2[n+]([O-])c3ccc(O)cc3oc-2c1,-1.1,50.4*,1.5,i,-0.2,6.0,27.0
O=C(O)c1ccccc1-c1c2cc(I)c(=O)c(I)c-2oc2c(I)c(O)c(I)cc12,33.6*,36.6*!,-3.5,-0.3,.,25.8,38.6*
Cc1ccc(CNc2ccc(O)cc2)cc1,-0.2,62.5*,-12.2,-10.0,.,-9.2,71.7*
COc1c(F)c(F)cc2c(=O)c(C(=O)O)cn(C3CC3)c12,-0.2,-10.8,76.1,-0.6,10.9,55.9,.
COc1ccccc1N(CC(=O)NN=C(C)c1cccc(Br)c1)S(C)(=O)=O,.,.,-0.2,.,2.8,4.3,.
NS(=O)(=O)c1ccc(N=Nc2ccc(=O)[nH]c2O)cc1,2.8,32.4*,-5.5,-2.2,20.7,-1.4,20.5
O=C(N/N=C/c1ccc([N+](=O)[O-])o1)C1CC1,-0.5,32.4*,.,-0.3,.,.,-11.8
O=C(NC1CCc2ccccc21)c1cc(COc2ccc(F)cc2F)on1 (stereo not given),-0.2,35.1*,14.8,-0.7,1.5,-5.3,-16.0
O=C(NCc1cccs1)C(=O)NCC(c1ccco1)N1CCN(c2ccccc2)CC1 (stereo not given),-0.7,30.5*,10.5,-4.3,8.6,-0.5,-4.6
CCc1nc2c(OCCC3CCCCC3)cccn2c1N(C)C(=O)c1ccc(C)cc1,.,37.2*,.,-0.6,.,.,5.8
O=C1NC(=S)SC1=Cc1cc(Br)ccc1O,3.1,10.4,39.4,.,9.7,31.4,.
